Data: PubChem BioAssay (NCI)
About 83,000 compounds went through this panel and 20% of them were active in at least one assay; those are over-represented in the sample as a whole.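 Cells were grown in 96-well plates and exposed to the test compound at a single concentration for 48 hours; results are reported as percent growth, with values below 10 considered active.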 Active and inactive are the calls of the source.

Columns and labels:
Assay in all cases: NCI-60 one-dose screen, 48 h (100 = growth as untreated, 0 = no growth, -100 = all killed)
Conditions in all cases: 10 µM unless noted
[1] = system: NCI-H23 lung
[2] = system: NCI-H226 lung
[3] = system: NCI-H322M lung
[4] = system: HOP-62 NSCLC
[5] = system: NCI-H460 lung
[6] = system: HOP-92 NSCLC
[7] = system: NCI-H522 lung
[8] = system: A549/ATCC NSCLC
[9] = system: 786-0 renal
[10] = system: COLO 205 colon
[11] = system: DU-145 prostate
[12] = system: K-562 leukemia
[13] = system: MALME-3M melanoma
[14] = system: MDA-MB-231 breast
[15] = system: RXF 393 renal
[16] = system: SF-268 CNS
[17] = system: SF-295 CNS
[18] = system: SF-539 CNS
[19] = system: UACC-257 melanoma
[20] = system: M14 melanoma

Measured: growth

C[C@@H]1C/C=C\C(=O)O[C@H](/C=C/C#C/C=C/C(C)(C)[C@@H](O)c2cccc(O)c2Br)[C@@H](C)/C=C/[C@H](C)C[C@H](OC(N)=O)C1
active: [6] 9.34% | [10] -26.1% | [12] 6.76% | [14] 2.09% | [17] -6.34% | [19] -11.1% | [20] 0.391%
inactive: [1] 40.6% | [2] 20.1% | [3] 54.1% | [4] 13.1% | [5] 17.1% | [7] 16.7% | [8] 28.5% | [9] 37.2% | [11] 47.6% | [13] 28.4% | [15] 27.4% | [16] 40.4% | [18] 30.6%

C[C@]12CC[C@@H](OC(=O)N(CCCl)N=O)C[C@@H]1CC[C@@H]1[C@@H]2CC[C@]2(C)C(=O)CC[C@@H]12
active: [5] -67.5% | [6] -10.2% | [10] -72.1% | [11] -0.658% | [17] -15.7% | [18] 1.49%
inactive: [1] 74.7% | [2] 88% | [3] 57.5% | [4] 38.6% | [7] 51.1% | [8] 10.3% | [9] 28.4% | [12] 23.2% | [13] 108% | [14] 81.9% | [15] 78% | [16] 30.6% | [19] 76.2%

CC12CCC3C(CCC4CC(O)CCC43C)C1CCC2=O (stereo not drawn)
active: [19] -10.3%
inactive: [1] 98.4% | [2] 98.1% | [3] 102% | [4] 95.8% | [5] 100% | [6] 74.5% | [7] 61.9% | [8] 94.2% | [9] 78.1% | [10] 130% | [11] 103% | [12] 103% | [13] 102% | [14] 111% | [15] 133% | [16] 116% | [17] 94.8% | [18] 99.1%
